Data taken from PubChem BioAssay AID1159580 (chemical genetic matrix, 2015).
Where “and” joins values, the source holds several entries; their conditions need not be identical. Equal entries are not always repeated. The campaign covered roughly 5,500 compounds. About 2,000 (36%) were called active. Inconclusive results (about 18%) are left out. Cut-off read from the data, not from the text of the source: active = normalized growth mostly below about 0.91 (no sharp cut-off); inconclusive = no clear call, values can overlap the other calls; inactive = mostly above about 0.92. The list shows a part of the results.

Assay: chemical genetic growth profiling, strain panel (AID 1159580);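 note: tested at 20 µM; growth read once vehicle control cultures reached saturation at 30 °C; 1 = growth at the plate median or of vehicle wells; lower values mean less growth of the strain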
Conditions: S. cerevisiae deletion strains, growth OD

Measured: normalized growth

c1ccc2c(c1)[nH]c1cnccc12
inactive: locus YAL021C, strain ccr4, hits give low values 1.01 | locus YAL026C, strain drs2, hits give low values 1.01 | locus YAL030W, strain snc1, hits give low values 0.999 | locus YBL061C, strain skt5, hits give low values 0.991 | locus YBR009C, strain hhf1, hits give low values 1 | locus YBR021W, strain FUR4, hits give low values 1.05 | locus YBR023C, strain chs3, hits give low values 0.993 | locus YBR171W, strain sec66, hits give low values 0.99 | locus YBR229C, strain ROT2, hits give low values 1.01 | locus YBR231C, strain swc5, hits give low values 0.999 | locus YBR279W, strain paf1, hits give low values 1 | locus YCL011C, strain gbp2, hits give low values 0.998 | locus YCL016C, strain dcc1, hits give low values 0.999 | locus YCL029C, strain bik1, hits give low values 0.975 | locus YCL061C, strain MRC1, hits give low values 0.997 | locus YCL069W, strain vba3, hits give low values 1 | locus YCR088W, strain abp1, hits give low values 1 | locus YDL005C, strain med2, hits give low values 0.989 | locus YDL035C, strain GPR1, hits give low values 0.991 | locus YDL040C, strain nat1, hits give low values 0.995 | locus YDL074C, strain BRE1, hits give low values 0.977 | locus YDL101C, strain DUN1, hits give low values 0.986 | locus YDL134C, strain PPH21, hits give low values 1.08 | locus YDL185W, strain tfp1, hits give low values 0.954 | locus YDL192W, strain arf1, hits give low values 0.979 | locus YDR001C, strain nth1, hits give low values 1 | locus YDR069C, strain doa4, hits give low values 0.977 | locus YDR101C, strain arx1, hits give low values 0.961 | locus YDR137W, strain rgp1, hits give low values 0.958 | locus YDR159W, strain sac3, hits give low values 1.01 | locus YDR162C, strain NBP2, hits give low values 1.01 | locus YDR195W, strain ref2 0.995 | locus YDR297W, strain sur2, hits give low values 0.999 | locus YDR318W, strain mcm21, hits give low values 1.01 | locus YDR334W, strain swr1, hits give low values 0.998 | locus YDR335W, strain msn5, hits give low values 0.999 | locus YDR388W, hits give low values 0.996 | locus YDR392W, strain spt3, hits give low values 0.967 | locus YDR502C, strain sam2, hits give low values 0.994 | locus YEL003W, strain gim4, hits give low values 1 | locus YEL037C, strain rad23, hits give low values 1.03 | locus YEL061C, strain CIN8 (second series), hits give low values 1.01 | locus YEL061C, strain CIN8, hits give low values 0.99 | locus YER015W, strain faa2, hits give low values 0.982 | locus YER016W, strain bim1, hits give low values 0.992 | locus YER110C, hits give low values 0.964 | locus YER111C, strain swi4, hits give low values 0.984 | locus YER155C, strain BEM2 (second series), hits give low values 0.965 | locus YER155C, strain BEM2, hits give low values 1 | locus YER167W, strain BCK2, hits give low values 1.02 | locus YFR010W, strain ubp6, hits give low values 1 | locus YGL078C, strain dbp3, hits give low values 0.981 | locus YGL086W, strain mad1, hits give low values 0.948 | locus YGL167C, strain pmr1, hits give low values 0.998 | locus YGL173C, strain kem1, hits give low values 0.997 | locus YGL227W, strain vid30, hits give low values 0.999 | locus YGL240W, strain doc1, hits give low values 0.991 | locus YGL248W, strain PDE1, hits give low values 1.01 | locus YGL253W, strain hxk2, hits give low values 1.01 | locus YGR135W, strain pre9, hits give low values 1 | locus YGR229C, strain SMI1, hits give low values 1.02 | locus YGR252W, strain gcn5, hits give low values 1.19 | locus YHR013C, strain ard1, hits give low values 1.02 | locus YHR027C, strain rpn1, hits give low values 0.993 | locus YHR030C, strain SLT2, hits give low values 1 and 1.03 | locus YHR079C, strain IRE1 (second series), hits give low values 0.984 | locus YHR079C, strain IRE1, hits give low values 1.03 | locus YHR094C, strain hxt1, hits give low values 0.994 | locus YHR129C, strain ARP1, hits give low values 1 | locus YHR142W, strain chs7, hits give low values 1.01 | locus YHR200W, strain rpn10, hits give low values 0.98 | locus YIL066C, strain RNR3, hits give low values 1.01 | locus YIL073C, strain SPO22, hits give low values 0.995 | locus YIL125W, strain kgd1, hits give low values 0.992 | locus YIR030C, strain dcg1, hits give low values 0.991 | locus YJL092W, strain hpr5, hits give low values 0.995 | locus YJL095W, strain BCK1 (second series), hits give low values 0.999 | locus YJL095W, strain BCK1, hits give low values 1 and 1.01 | locus YJL115W, strain asf1, hits give low values 0.996 | locus YJL129C, strain trk1, hits give low values 1.01 | locus YJL134W, strain LCB3, hits give low values 1 | locus YJL154C, strain vps35, hits give low values 1 | locus YJL164C, strain tpk1, hits give low values 1.01 | locus YJL166W, strain qcr8, hits give low values 1 | locus YJL168C, strain set2, hits give low values 0.979 | locus YJL187C, strain SWE1 (second series), hits give low values 0.986 | locus YJL187C, strain SWE1, hits give low values 0.995 | locus YJR043C, strain POL32, hits give low values 1.04
